The results in this text go back to PubChem BioAssay AID687014 (The Scripps Research Institute Molecular Screening Center, 2013).

Molecules are shown by their SMILES. Screen size: about 370,000 compounds; about 6,800 (1.8%) were called active. The entries come from a sample that favours actives as a whole. Values without a mark were called inactive.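 Rule for the calls: active = activation above a cutoff set at the mean of all screened compounds plus 3 SD (cut at about 10% in these data); inactive = the rest.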

In the assay the test system is Nuclear hormone receptor DAF-12 (Heterodera glycines), GAL4 fusion. Kind of assay: hgDAF-12 GAL4 fusion reporter activation – cell-based, luminescence, HEK293, UAS-luciferase, primary screen (AID 687014).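 Note: 0% = DMSO wells and 100% = sodium butyrate wells.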 To be noted: HEK293 GAL4-hgDAF12 UAS-luciferase reporter, agonist luminescence; at 6.8 µM; hits give high values; normalized to butyrate control.
For `CCOC(=O)[C@]12CCCC3=C1N(CCC3)C(=O)[C@@H](CC(=O)NCc1cccs1)C2`, the activation is 1.07%. With `O=C(Nc1ccc2c(c1)CCC2)c1ccc(Br)s1`, the activation is 19.2% (active). The result for `N/C(=N\OC(=O)CCC1CCCCC1)c1ccccn1` reads 14.7% (active). With `O=[N+]([O-])c1ccc2c(c1)Nc1nc3ccccc3nc1N2`, the activation is 27.2% (active). With `CC(=O)c1c(Nc2ccccc2)sc(C(=O)c2ccccc2)c1C`, the activation is 4.88%. Under `O=c1oc2ccccc2cc1-c1cn(-c2ccccc2)c(=S)[nH]1` stands -16.8%; under `Cc1ccc(C(=O)Nc2ncccc2C)cc1S(=O)(=O)N1CCOCC1`, 1.72%; under `COc1ccc(CN2C(=O)N3Cc4cc(OC)ccc4C3CS2(=O)=O)cc1` (configuration not stated), -2.75%. Under `O=C(Cc1ccc(Cl)cc1)NC(=S)Nc1ccccc1O` stands 3.46%; under `Clc1ccc2nc(CSc3ccccc3)cn2c1`, 15.8% (active).

In the case of `COC(=O)C1=C(C(=O)OC)C2C=C(C(C)C)C1C(=O)C2(C)O` (configuration not stated), the activation was 2.89%. Consider `CCOC(=O)C1=C(C(=O)OCC)C2N(Cc3ccc(C#N)cc3)c3ccccc3[C@@]23C[C@@H](C(=O)OC)N(S(=O)(=O)c2ccc(F)cc2)C3=N1` (some centres not stated), for which the activation is 2.34%. The result for `COC(=O)Nc1nc2ccc(C(=O)C3CC3)cc2[nH]1` reads 6.35%. The result for `Nc1[nH]c(C(=O)c2ccc(Br)cc2)c(-c2ccc3c(c2)OCO3)c1C(=O)NCCc1c[nH]c2ccccc12` reads 1.89%; that for `Cc1cc(C(=O)CSc2nc(N)cc(=O)[nH]2)c(C)n1-c1cccc(F)c1`, -3.64%; that for `CCCCCCCCNS(=O)(=O)/C=C/c1cc(C)ccc1CNC(=O)OC(C)(C)C`, 0.08%. For `COc1ccc(/C(N)=N/OC(=O)Oc2ccccc2)cc1`, the activation was 1.76%. As for `C[C@H](O)[C@@H]1CN2CCc3ccc(-c4ccc5c(c4)OCO5)cc3[C@@H]2C[C@@H]1N(C)C(=O)C1CCCCC1`, the activation was 5.63%. In the case of `Cc1ccc2nc(/C(C#N)=C\c3ccc(OC(=O)c4cccs4)cc3)[nH]c2c1`, the activation was 10.6% (active).

Take `O=C(CCOc1ccccc1)NCc1ccccc1`: the activation was 0.5%. With `Cc1c[nH]c2cccc(-c3ccc(Cl)cc3)c12`, the activation is 5.56%. On to `O=C(NCCCc1ccccc1)[C@H](Cc1ccccc1)NC1(C(=O)NCCc2c[nH]c3ccccc23)CCC1`, for which the activation is -3.84%. In the case of `CCn1c(NC(=O)c2nn(C)cc2Br)nc2ccccc21`, the activation is -4.58%. Take `COc1ccccc1C1C(C(N)=O)=C(C)Nc2nc(CCCO)nn21` (configuration not stated): the activation is 0.62%. As to `Cc1ccc(C(=O)NCC(=O)OCC(=O)Nc2cccc(S(=O)(=O)N3CCCC3)c2)cc1C`, the activation is 0.26%. With `N/C(=N\OC(=O)CC1CCCCC1)c1ccccc1`, the activation was 0.73%. For `Cc1csc(SCC(=O)Nc2ccc(C)c(S(=O)(=O)N(C)C)c2)n1`, the activation was 0.79%. In the case of `CS(=O)(=O)N1CCc2nc(-c3ccccc3)sc2C1`, the activation was 15.3% (active). For `Cc1ccc(-c2nc(C3CCCN(S(=O)(=O)c4ccc(Br)s4)C3)no2)cc1` (configuration not stated), the activation is 1.98%. Under `COc1ccc(C(C)(O)c2nc(-c3cc(F)cc(F)c3)cs2)cc1` (configuration not stated) stands -1.7%; under `Cc1nc2nc(SCC(=O)Nc3cccc(F)c3)[nH]c2cc1Br`, 0.38%. Take `CCOC(=O)c1csc(NC(=O)C2CCCN(S(=O)(=O)c3ccc(Cl)s3)C2)n1` (configuration not stated): the activation was -0.73%. On to `OC(c1ccccc1)c1nc(-c2cnc3ccccc3c2)cs1` (configuration not stated), for which the activation was 22.6% (active).

Consider `Cc1cc2c(C)nc(N/N=C/c3ccccc3)nc2o1`, for which the activation was 4.01%. As for `O=C(Nc1cc(F)cc(F)c1)OC1CCC12CCC(c1ccccc1)CC2` (configuration not stated), the activation is 2.34%.

With `O=C1CCC2(CCC(c3ccc(Cl)cc3)CC2)N1CCO` (configuration not stated), the activation was -4.23%.

Take `Oc1ccc(-n2nnnc2SCc2c(F)cccc2Cl)cc1`: the activation is 0.63%. Regarding `O=C(CSc1nc2ccccc2s1)N=Nc1c(O)[nH]c2ccccc12`, the activation is -2.84%. `COc1ccc(-n2c(SCC(=O)Nc3ccccc3-c3ccccc3)nnc2-c2cccnc2)cc1`: the activation is 0.21%.

`O=C1CSc2ccc(C(=O)NCc3ccccn3)cc2N1`: the activation was 3.35%. In the case of `COc1ccccc1/C=N/N1CCN(Cc2ccccc2Cl)CC1`, the activation is 3.82%.

In the case of `Cc1cccc(OCC(=O)Nc2ccc(C(=O)O)cc2NC(=O)COc2cccc(C)c2)c1`, the activation was -2.94%.

`N#Cc1ccccc1NC(=O)c1cccc(COc2ccc(Cl)cc2Cl)c1`: the activation is 12.7% (active). Under `COc1ccc(NC2=CC(=S)NC(C)(C)C2)cc1` stands 1.03%; under `NC(=O)c1c(NC(=O)CSc2nnc(-c3ccco3)n2N)sc2c1CCCC2`, 0.59%; under `O=C(Cn1cnc([N+](=O)[O-])n1)NCCc1ccccc1`, 2.5%. Take `Cn1c(SCC(=O)c2cccs2)nnc1-c1ccco1`: the activation is 1.52%. `CC(C)(C)n1nc(C2CC2)c(Br)c1NC(=O)c1ccccc1F`: the activation was -1.55%.

`O=C(/C=C/c1ccc2c(c1)OCCO2)c1ccc(O)cc1`: the activation was 11.8% (active). As for `COc1cc(OC)c(-n2cc(-c3ccc(Cl)cc3)[nH]c2=O)cc1Cl`, the activation was -2.27%. The result for `C=CCN1C(=O)[C@@H](CC(=O)NCC2CCCCC2)[C@]2(C(=O)OC)CCCCC=C12` reads 2.02%; that for `CC(=O)N1Cc2cc(C(=O)NCc3cccc(F)c3)nc(-c3cccc(C4=CCCC4)c3)c2[C@H]1CCO`, -1.83%; that for `O=C(Nc1nnc(C2CC2)s1)c1ccccn1`, 12.5% (active). In the case of `O=C(c1ccccc1)C(O)(CN1CCCCC1)c1ccccc1` (configuration not stated), the activation was -0.03%.

`N=c1c2c3c(sc2nc2n1CCCCC2)CCCC3`: the activation is 2.26%.

Turning to `COc1ccc(CC(=O)NCc2nnc(SCC(=O)Nc3ncc(C)s3)n2C)cc1`, the activation was 3.07%.

Consider `COCc1cc(C)nc(SCC(=O)Nc2cccc(C)c2)c1C#N`, for which the activation is 0.86%. With `CC(C)(C)c1ccc(S(=O)(=O)NCC2CCN(C(=O)C(=O)c3cc4ccccc4o3)CC2)cc1`, the activation was -2.12%. For the compound `C=CCN(C)CC#Cc1ccccc1`, the activation is -1.36%. Consider `CCOC(=O)[C@@]12CN(C(=O)OC(C)(C)C)CC=C1N(Cc1ccc(OC)cc1)C(=O)[C@H]2CC(=O)NCc1ccc(OC)c(OC)c1`, for which the activation is -0.18%. As to `CCc1ccc(C(=O)NN=C2CCCCCC2)s1`, the activation was 3.37%. Regarding `Cc1ccc(-n2c(C)cc(C(=O)CSc3nnc4ccccn34)c2C)cc1`, the activation is 11.6% (active).
